Bioassay records from PubChem.
Cruzain noTriton: inhibitors of Trypanosoma cruzi cruzain without detergent; Potency, µM, for inactives: max response, negative = inhibition, usual class: inhibitors; 200,000 compounds, 2.3% hits; P25779; purified cruzain, Z-FR-AMC fluorescence, no detergent; active = well fitted curve in the direction sought with a large enough effect; inconclusive = small, poorly fitted or top-dose-only effect, or another doubt; inactive = no such curve, though single readings can be large; an effect the other way counts as inactive or inconclusive;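 also: potency is read from the fitted curve at half-maximal effect; plate controls were enzyme without inhibitor for no effect and buffer without enzyme for full effect; nearly all actives have a fitted effect of over 40% in size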
Target sequence (P25779 123-467 limits assumed): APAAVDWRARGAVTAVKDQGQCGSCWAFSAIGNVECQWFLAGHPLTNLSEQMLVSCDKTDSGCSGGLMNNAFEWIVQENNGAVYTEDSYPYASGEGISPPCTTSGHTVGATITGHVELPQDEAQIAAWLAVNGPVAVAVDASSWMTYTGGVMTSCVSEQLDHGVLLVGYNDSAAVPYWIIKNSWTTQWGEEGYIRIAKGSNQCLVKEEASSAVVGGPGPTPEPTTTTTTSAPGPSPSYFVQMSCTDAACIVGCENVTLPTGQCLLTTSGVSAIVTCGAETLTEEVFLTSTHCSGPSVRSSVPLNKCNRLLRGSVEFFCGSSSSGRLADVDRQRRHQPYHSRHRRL
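Detergent-free condition (0.00005% Triton X-100) in acetate buffer pH 5.5 with DTT. 1.5 nM enzyme and compound were pre-mixed 15 min, then 2 uM Z-FR-AMC substrate added; reaction progress from fluorescence change between first and third reads (60 s).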
Cruzain inh Det: inhibitors of Trypanosoma cruzi cruzain with detergent; P25779; purified cruzain, Z-FR-AMC fluorescence, 0.01% Triton; Potency, µM, for inactives: max response, negative = inhibition, hits mostly inhibitors; 200,000 compounds, 0.43% hits; AID 1478; active = well fitted curve in the direction sought with a large enough effect; inconclusive = small, poorly fitted or top-dose-only effect, or another doubt; inactive = no such curve, though single readings can be large; an effect the other way counts as inactive or inconclusive;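 also: potency is read from the fitted curve at half-maximal effect; plate controls were neutral wells for no effect and buffer without enzyme for full effect; nearly all actives have a fitted effect of over 40% in size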
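Z-FR-AMC hydrolysis (2 uM substrate) by cruzain (1.5 nM) monitored kinetically at ex 360/em 450 nm after 15 min room-temperature compound exposure; 0.01% Triton X-100, pH 5.5, 5 mM DTT.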
NS1 inh: blocks influenza NS1 protein function; 270,000 compounds, 0.4% hits; Potency, µM (top dose mostly 46.1 µM), inactives show top-dose activity, positive = more growth; AID 2326; also: potency is read from the fitted curve at half-maximal effect; actives are rising curves; nearly all actives have a fitted effect of over 50% in size
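S. cerevisiae expressing influenza A NS1, grown in glucose, washed, then diluted 1:100 into pH 6.0 -URA galactose medium with 23 nl compound. Growth recovery read as OD600; NS1-free strain serves as control.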
NS1 inh valid: validation of influenza NS1 protein function inhibitors. shares compounds with NS1 inh. 1,400 tested, under 10 active. influenza NS1 function cell assay, 15-point titration. activity change, negative = inhibition, % at 32.9 µM; also: 0% is about no effect
Flu PR8 replic: influenza virus titer reduction, NS1 project | shares compounds with NS1 inh | 95 compounds, 30% hits | virus titer (log TCID50), log10 TCID50 at 5 µM | AID 504647 | MDCK infected influenza A/PR/8/34, virus titer TCID50; hits give low values; call rule not given here
* = called active by the depositor; ? = inconclusive; / = not tested or not shown. Only a selection was taken, and hits are over-represented in it overall. Unless noted, calls follow the shape of the full dose curve.

SMILES	Cruzain noTriton	Cruzain inh Det	NS1 inh	NS1 inh valid	others
Cc1ccc(-n2nnnc2SCC(=O)Nc2ccc3c(c2)OCCO3)cc1C	-5%	-5%	2%	/
Cc1ccccc1NC(=O)CCS(=O)(=O)c1cccc2nonc12	/	/	4%	/
COc1ccc(-n2c(Cc3cccn3C)nnc2SCC(=O)Nc2ccc(Cl)cc2)cc1	1%	3%	10µM*	-4	Flu PR8 replic=8
CSCCCNC(=S)N1CCN(S(=O)(=O)c2cccc(C(F)(F)F)c2)CC1	1%	-5%	10%	/
Cc1ccccc1/C=N/N1C(=O)CSC1=S	/	/	5%	/
CCOC(=O)[C@H](N)/C=C(\C)CP(=O)(O)O	4%	3%	/	/
COc1cccc(/C=C/C(=O)OCC(=O)Nc2ccccc2Sc2ccccc2)c1	-27%	-5%	-12%	/
COc1ccc(Oc2nc(C)cc(C)c2C#N)cc1	-2%	0%	?	-1
O=S(=O)(c1ccccc1)c1nc(-c2ccco2)oc1NCCN1CCOCC1	-1%	-4%	?	/
Cc1ccc(S(=O)(=O)NNC(=O)c2cc3cc4ccccc4nc3s2)cc1	-5%	-14%	3%	/
O=C(N/N=C/c1ccc(C(=O)O)cc1)C1=NNC(c2ccccc2)(c2ccccc2)C1	/	/	12%	/
COC(=O)c1scc(S(C)(=O)=O)c1-n1cccc1	/	/	8%	/
CC(C)CC(C(=O)Nc1oc(-c2ccco2)c(-c2ccco2)c1C#N)N1C(=O)c2ccccc2C1=O (stereo unspecified)	32µM*	-22%	10µM*	-11	Flu PR8 replic=8
O=C(c1cccs1)c1coc2ccc(O)c(CN(CCO)CCO)c12	-19%	5%	4%	/
Cc1cc(Nc2ccc(F)cc2F)n2nc(C)nc2n1	3%	-3%	13µM*	-27
O=C(CNC(=O)C(c1ccccc1)c1ccccc1)N/N=C\c1ccc(C(=O)O)cc1	/	/	?	8
CCc1cccc(C)c1NC(=S)NCc1ccc2c(c1)cc(C)n2C	?	-4%	14µM*	-24
Cc1cc(NCCOCCO)n2c(nc3ccccc32)c1C#N	/	/	1%	/
CC(C)CC(=O)Nc1sc2c(c1C#N)CC(C)(C)NC2(C)C	-1%	4%	10µM*	-1
CC1CN(c2ncnc3c2oc2ccccc23)CC(C)O1 (stereo unspecified)	3%	-9%	-43%	/
CCCCc1nnc(NC(=O)C2CC(=O)N(c3ccc4c(c3)OCCO4)C2)s1 (stereo unspecified)	11%	-2%	-2%	/
Cc1cc(C)nc(N/N=C/c2ccccc2OCc2ccc([N+](=O)[O-])cc2)n1	-16%	-4%	-1%	/
Cc1nnc(SCC(=O)NCCN2C(=O)CSC2=O)s1	4%	1%	2%	/
CCn1c2ccccc2c2cc(NC(=O)COC(=O)c3cccc(S(=O)(=O)NC)c3)ccc21	-26%	-2%	10µM*	2	Flu PR8 replic=7.3*
CC(=O)Nc1ccc(OCc2cc(=O)n3ccccc3n2)cc1	2%	5%	/	/
SMILES	Cruzain noTriton	Cruzain inh Det	NS1 inh	NS1 inh valid	others
CCCCc1ccc(NC(=O)CSC2=C(C#N)C(c3ccco3)C3=C(CCCC3=O)N2)cc1 (stereo unspecified)	-13%	-15%	20µM*	?
CCc1cccc(C)c1NC(=O)CO/N=C(\C)c1cc2ccccc2o1	1%	-2%	7%	/
Cc1cnc(C(=O)OCC(=O)N(C(C)C)C(C)C)cn1	-1%	6%	3%	/
CC1=C(C(=O)Nc2ccc(Br)cc2)C(c2ccco2)NC(=O)N1 (stereo unspecified)	1%	3%	4%	/
CCc1cc2c(-c3ccccc3)cc(=O)oc2cc1OC(C)C(=O)O (stereo unspecified)	/	/	10µM*	21
CCC(CO)NC(=O)[C@@H]1C=C2c3cccc4[nH]cc(c34)C[C@H]2N(C)C1 (stereo partly specified)	?	-8%	35µM*	4
Cc1csc(NC(=O)c2ccoc2C)n1	-4%	3%	-3%	/
Cc1cccc(-n2c(=S)[nH]c3c(oc4ccccc43)c2=O)c1	25%	-5%	?	8
COc1ccc(CNC(=O)C(OC(=O)c2ccco2)c2ccccc2F)cc1 (stereo unspecified)	/	/	-6%	/
CC(C)CCN1CCN(Cc2cc3ccccc3[nH]2)CC1CCO (stereo unspecified)	/	/	3%	/
N#C/C(=C\c1cn(CCOc2ccccc2)c2ccccc12)C(=O)NCc1ccco1	1%	14%	?	-15
Cc1ccc(-c2nn3c(=O)c(C)nnc3s2)cc1	-9%	0%	-5%	/
Cc1ccc(-n2cc(-c3ccccc3)nc2S(=O)(=O)CC(=O)Nc2ccc(F)cc2)cc1	27%	8%	/	/
O=C(CNC(=O)c1ccccc1)OCC(=O)c1cccs1	/	/	4%	/
COc1ccc(-c2cnnn2-c2ccc(NC(=O)c3ccc(S(=O)(=O)N4CCCCC4)cc3)cc2)cc1OC	-25%	-4%	5µM*	31	Flu PR8 replic=7.3*
COc1cc(/C=C/C(=O)O)cc(S(=O)(=O)Nc2ccccc2Oc2ccccc2)c1OC	/	/	?	39
COc1ccc(-c2csc(N3C(=O)CNC3=S)n2)cc1	?	-2%	21%	/
CCOC(=O)CSC1=Nc2ccccc2C2=NC(CC(=O)NCc3ccccc3)C(=O)N12 (stereo unspecified)	-1%	-6%	6%	/
CCOc1ccc(C2NC(=O)c3sc(=S)n(-c4ccccc4)c3N2)cc1 (stereo unspecified)	-18%	-12%	-5%	/
COc1ccccc1/C=C/c1nc(C#N)c(NCC(C)C)o1	27%	7%	/	/
CCc1nc2cccnc2n1-c1ccc(CC(=O)O)cc1	/	/	4%	/
Cc1ccc(CCN2CC(C(=O)NCc3ccco3)CC2=O)cc1 (stereo unspecified)	-7%	5%	?	-3
COc1cccc(C(c2c(NC(=O)c3ccccc3)sc(C)c2C)N2CCN(C)CC2)c1 (stereo unspecified)	-6%	-9%	5%	/
Cc1cccc(OCC(=O)NCCN2CCOCC2)c1	3%	8%	1.8µM*	-2
O=C1NC(=O)C2(COC(c3cccnc3)OC2)S1 (stereo unspecified)	7%	-1%	11%	/
O=C(Nc1nnc(CCc2ccccc2)s1)c1cccs1	?	3%	-13%	/
COc1cc2c(cc1NC(=O)COC(=O)[C@@H](NC(=O)c1ccccc1F)C(C)C)oc1ccccc12	?	-10%	?	/
NCCCC[C@@H]1NC(=O)c2cc([N+](=O)[O-])cc(I)c2SC[C@@H](C(=O)NCC(N)=O)NC(=O)CNC1=O	6%	-2%	26%	/
Cc1ccc(/C=C/C(=O)Oc2ccc(C#N)cc2)o1	/	/	?	-28	Flu PR8 replic=7.5*
O=C(CNc1cccc2ccccc12)N/N=C/c1ccccn1	/	/	-6%	/
